# From the supplement of paper PMC4466140
# Legend:
# Assay in all cases: SPOT peptide array binding signal intensity (averaged, normalized) (arbitrary units (background-subtracted, floor 0; scale differs between SH3 domains)); higher = stronger binding of the SH3 domain to the peptide
# [1] = biological target: AgAbp1
# Procedure, shortened: (§1)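 GST-fused SH3 domains from four yeast species were expressed in E. coli BL21(DE3), purified on glutathione Sepharose and incubated at 10 μg/ml overnight at 4°C in TBS-based blocking buffer on cellulose membranes carrying synthetic 15-mer peptides, with cysteines replaced by serines. Bound protein was detected with anti-GST antibody, an HRP anti-mouse secondary and luminol, then imaged and quantified with Genespotter. Binding signal is the normalized, background-subtracted spot intensity averaged over replicates, in arbitrary units that differ between domains.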
# [2] = biological target: AgBbc1
# Procedure, shortened: as §1
# [3] = biological target: AgBem1-D1
# Procedure, shortened: as §1
# [4] = biological target: AgBzz1-D1
# Procedure, shortened: as §1
# [5] = biological target: AgBzz1-D2
# Procedure, shortened: as §1
# [6] = biological target: AgCyk3
# Procedure, shortened: as §1
# [7] = biological target: AgFus1
# Procedure, shortened: as §1
# [8] = biological target: AgHof1
# Procedure, shortened: as §1
# [9] = biological target: AgHse1
# Procedure, shortened: as §1
# [10] = biological target: AgLsb1
# Procedure, shortened: as §1
# [11] = biological target: AgLsb4
# Procedure, shortened: as §1
# [12] = biological target: AgMyo5
# Procedure, shortened: as §1
# [13] = biological target: AgNbp2
# Procedure, shortened: as §1
# [14] = biological target: AgRvs167
# Procedure, shortened: as §1
# [15] = biological target: AgSho1
# Procedure, shortened: as §1
# [16] = biological target: AgSla1-D1-D2
# Procedure, shortened: as §1
# [17] = biological target: AgSla1-D3
# Procedure, shortened: as §1
# [18] = biological target: CaAbp1-D1
# Procedure, shortened: as §1
# [19] = biological target: CaAbp1-D2
# Procedure, shortened: as §1
# [20] = biological target: CaBbc1
# Procedure, shortened: as §1
# [21] = biological target: CaBem1-D1
# Procedure, shortened: as §1
# [22] = biological target: CaBzz1-D1
# Procedure, shortened: as §1
# [23] = biological target: CaBzz1-D2
# Procedure, shortened: as §1
# [24] = biological target: CaCyk3
# Procedure, shortened: as §1
# [25] = biological target: CaFus1
# Procedure, shortened: as §1
# [26] = biological target: CaHof1
# Procedure, shortened: as §1
# [27] = biological target: CaHse1
# Procedure, shortened: as §1
# [28] = biological target: CaLsb1
# Procedure, shortened: as §1
# [29] = biological target: CaLsb4
# Procedure, shortened: as §1
# [30] = biological target: CaMyo5
# Procedure, shortened: as §1
# [31] = biological target: CaNbp2
# Procedure, shortened: as §1
# [32] = biological target: CaRvs167
# Procedure, shortened: as §1
# [33] = biological target: CaRvs167-3
# Procedure, shortened: as §1
# [34] = biological target: CaSho1
# Procedure, shortened: as §1
# [35] = biological target: CaSla1-D1-D2
# Procedure, shortened: as §1
# [36] = biological target: CaSla1-D3
# Procedure, shortened: as §1
# [37] = biological target: ScAbp1
# Procedure, shortened: as §1
# [38] = biological target: ScBbc1
# Procedure, shortened: as §1
# [39] = biological target: ScBem1-D1
# Procedure, shortened: as §1
# [40] = biological target: ScBzz1-D1
# Procedure, shortened: as §1
# [41] = biological target: ScBzz1-D2
# Procedure, shortened: as §1
# [42] = biological target: ScCyk3
# Procedure, shortened: as §1
# [43] = biological target: ScFus1
# Procedure, shortened: as §1
# [44] = biological target: ScHof1
# Procedure, shortened: as §1
# [45] = biological target: ScHse1
# Procedure, shortened: as §1
# [46] = biological target: ScLsb1
# Procedure, shortened: as §1
# [47] = biological target: ScLsb2
# Procedure, shortened: as §1
# [48] = biological target: ScLsb3
# Procedure, shortened: as §1
# [49] = biological target: ScLsb4
# Procedure, shortened: as §1
# [50] = biological target: ScMyo3
# Procedure, shortened: as §1
# [51] = biological target: ScMyo5
# Procedure, shortened: as §1
# [52] = biological target: ScNbp2
# Procedure, shortened: as §1
# [53] = biological target: ScPex13
# Procedure, shortened: as §1
# [54] = biological target: ScRvs167
# Procedure, shortened: as §1
# [55] = biological target: ScSho1
# Procedure, shortened: as §1
# [56] = biological target: ScSla1-D1-D2
# Procedure, shortened: as §1
# [57] = biological target: ScSla1-D3
# Procedure, shortened: as §1
# [58] = biological target: SpAbp1-D1
# Procedure, shortened: as §1
# [59] = biological target: SpBbc1
# Procedure, shortened: as §1
# [60] = biological target: SpBzz1-D1
# Procedure, shortened: as §1
# [61] = biological target: SpBzz1-D2
# Procedure, shortened: as §1
# [62] = biological target: SpCyk3
# Procedure, shortened: as §1
# [63] = biological target: SpHof1
# Procedure, shortened: as §1
# [64] = biological target: SpHof1-2
# Procedure, shortened: as §1
# [65] = biological target: SpHof1-3
# Procedure, shortened: as §1
# [66] = biological target: SpHse1
# Procedure, shortened: as §1
# [67] = biological target: SpLsb1
# Procedure, shortened: as §1
# [68] = biological target: SpLsb4
# Procedure, shortened: as §1
# [69] = biological target: SpMyo1
# Procedure, shortened: as §1
# [70] = biological target: SpNbp2
# Procedure, shortened: as §1
# [71] = biological target: SpPex13
# Procedure, shortened: as §1
# [72] = biological target: SpRvs167
# Procedure, shortened: as §1
# [73] = biological target: SpSla1-D1-D2
# Procedure, shortened: as §1
# [74] = biological target: SpSla1-D3
# Procedure, shortened: as §1
binder,measurement,setting,value
WRPRIVPILPYITRL,SPOT peptide array binding signal intensity,[1],6
same,SPOT peptide array binding signal intensity,[2],13.5
same,SPOT peptide array binding signal intensity,[3],108
same,SPOT peptide array binding signal intensity,[4],11
same,SPOT peptide array binding signal intensity,[5],7.5
same,SPOT peptide array binding signal intensity,[6],9
same,SPOT peptide array binding signal intensity,[7],90
same,SPOT peptide array binding signal intensity,[8],132
same,SPOT peptide array binding signal intensity,[9],434
same,SPOT peptide array binding signal intensity,[10],11
same,SPOT peptide array binding signal intensity,[11],22
same,SPOT peptide array binding signal intensity,[12],2.5
same,SPOT peptide array binding signal intensity,[13],140
same,SPOT peptide array binding signal intensity,[14],2
same,SPOT peptide array binding signal intensity,[15],17
same,SPOT peptide array binding signal intensity,[16],6.5
same,SPOT peptide array binding signal intensity,[17],4
same,SPOT peptide array binding signal intensity,[18],109
same,SPOT peptide array binding signal intensity,[19],92.5
same,SPOT peptide array binding signal intensity,[20],58.8
same,SPOT peptide array binding signal intensity,[21],22
same,SPOT peptide array binding signal intensity,[22],49.5
same,SPOT peptide array binding signal intensity,[23],24.2
same,SPOT peptide array binding signal intensity,[24],29.5
same,SPOT peptide array binding signal intensity,[25],460
same,SPOT peptide array binding signal intensity,[26],2
same,SPOT peptide array binding signal intensity,[27],32
same,SPOT peptide array binding signal intensity,[28],3.5
same,SPOT peptide array binding signal intensity,[29],56
same,SPOT peptide array binding signal intensity,[30],1.5
same,SPOT peptide array binding signal intensity,[31],574
same,SPOT peptide array binding signal intensity,[32],54
same,SPOT peptide array binding signal intensity,[33],56
same,SPOT peptide array binding signal intensity,[34],298
same,SPOT peptide array binding signal intensity,[35],6
same,SPOT peptide array binding signal intensity,[36],2
same,SPOT peptide array binding signal intensity,[37],17
same,SPOT peptide array binding signal intensity,[38],4.25
same,SPOT peptide array binding signal intensity,[39],1
same,SPOT peptide array binding signal intensity,[40],1.5
same,SPOT peptide array binding signal intensity,[41],15.5
same,SPOT peptide array binding signal intensity,[42],33
same,SPOT peptide array binding signal intensity,[43],75
same,SPOT peptide array binding signal intensity,[44],365
same,SPOT peptide array binding signal intensity,[45],636
same,SPOT peptide array binding signal intensity,[46],32.5
same,SPOT peptide array binding signal intensity,[47],7
same,SPOT peptide array binding signal intensity,[48],148
same,SPOT peptide array binding signal intensity,[49],18.5
same,SPOT peptide array binding signal intensity,[50],2
same,SPOT peptide array binding signal intensity,[51],0.5
same,SPOT peptide array binding signal intensity,[52],224
same,SPOT peptide array binding signal intensity,[53],1
same,SPOT peptide array binding signal intensity,[54],251
same,SPOT peptide array binding signal intensity,[55],182
same,SPOT peptide array binding signal intensity,[56],≤ 0
same,SPOT peptide array binding signal intensity,[57],≤ 0
same,SPOT peptide array binding signal intensity,[58],36
same,SPOT peptide array binding signal intensity,[59],7
same,SPOT peptide array binding signal intensity,[60],179
FVLRYYILIPHEQWD,SPOT peptide array binding signal intensity,[1],6
same,SPOT peptide array binding signal intensity,[2],≤ 0
same,SPOT peptide array binding signal intensity,[3],190
same,SPOT peptide array binding signal intensity,[4],≤ 0
same,SPOT peptide array binding signal intensity,[5],5.5
same,SPOT peptide array binding signal intensity,[6],13.5
same,SPOT peptide array binding signal intensity,[7],1800
same,SPOT peptide array binding signal intensity,[8],5
same,SPOT peptide array binding signal intensity,[9],1200
same,SPOT peptide array binding signal intensity,[10],3
same,SPOT peptide array binding signal intensity,[11],334
same,SPOT peptide array binding signal intensity,[12],1
same,SPOT peptide array binding signal intensity,[13],82.5
same,SPOT peptide array binding signal intensity,[14],2.5
same,SPOT peptide array binding signal intensity,[15],218
same,SPOT peptide array binding signal intensity,[16],14.5
same,SPOT peptide array binding signal intensity,[17],2.75
same,SPOT peptide array binding signal intensity,[18],30.5
same,SPOT peptide array binding signal intensity,[19],78.5
same,SPOT peptide array binding signal intensity,[20],0.25
same,SPOT peptide array binding signal intensity,[21],≤ 0
same,SPOT peptide array binding signal intensity,[22],63
same,SPOT peptide array binding signal intensity,[23],36.8
same,SPOT peptide array binding signal intensity,[24],5
same,SPOT peptide array binding signal intensity,[25],3930
same,SPOT peptide array binding signal intensity,[26],0.75
same,SPOT peptide array binding signal intensity,[27],174
same,SPOT peptide array binding signal intensity,[28],6.5
same,SPOT peptide array binding signal intensity,[29],31.5
same,SPOT peptide array binding signal intensity,[30],31.5
same,SPOT peptide array binding signal intensity,[31],595
same,SPOT peptide array binding signal intensity,[32],216
same,SPOT peptide array binding signal intensity,[33],119
same,SPOT peptide array binding signal intensity,[34],666
same,SPOT peptide array binding signal intensity,[35],≤ 0
same,SPOT peptide array binding signal intensity,[36],163
same,SPOT peptide array binding signal intensity,[37],≤ 0
same,SPOT peptide array binding signal intensity,[38],≤ 0
same,SPOT peptide array binding signal intensity,[39],14.5
same,SPOT peptide array binding signal intensity,[40],14
same,SPOT peptide array binding signal intensity,[41],28
same,SPOT peptide array binding signal intensity,[42],35
same,SPOT peptide array binding signal intensity,[43],1310
same,SPOT peptide array binding signal intensity,[44],≤ 0
same,SPOT peptide array binding signal intensity,[45],1060
same,SPOT peptide array binding signal intensity,[46],≤ 0
same,SPOT peptide array binding signal intensity,[47],1.5
same,SPOT peptide array binding signal intensity,[48],67
same,SPOT peptide array binding signal intensity,[49],5
same,SPOT peptide array binding signal intensity,[50],1.5
same,SPOT peptide array binding signal intensity,[51],3
same,SPOT peptide array binding signal intensity,[52],187
same,SPOT peptide array binding signal intensity,[53],7.5
same,SPOT peptide array binding signal intensity,[54],9.83
same,SPOT peptide array binding signal intensity,[55],1100
same,SPOT peptide array binding signal intensity,[56],7.5
same,SPOT peptide array binding signal intensity,[57],51
same,SPOT peptide array binding signal intensity,[58],59.5
same,SPOT peptide array binding signal intensity,[59],2
same,SPOT peptide array binding signal intensity,[60],20.5
same,SPOT peptide array binding signal intensity,[61],3.25
same,SPOT peptide array binding signal intensity,[62],27.5
same,SPOT peptide array binding signal intensity,[63],79.5
same,SPOT peptide array binding signal intensity,[64],32.5
same,SPOT peptide array binding signal intensity,[65],554
same,SPOT peptide array binding signal intensity,[66],954
same,SPOT peptide array binding signal intensity,[67],2.5
same,SPOT peptide array binding signal intensity,[68],11.5
same,SPOT peptide array binding signal intensity,[69],13.2
same,SPOT peptide array binding signal intensity,[70],574
same,SPOT peptide array binding signal intensity,[71],47.5
same,SPOT peptide array binding signal intensity,[72],10.7
same,SPOT peptide array binding signal intensity,[73],1
same,SPOT peptide array binding signal intensity,[74],9.5
